# Source: PMC7862700, “An all-to-all approach to the identification of sequence-specific readers for epigenetic DNA modifications on cytosine”
# Legend:
# Experiment in all cases: DAPPL (digital affinity profiling via proximity ligation, sequencing); 10 mM Tris-HCl pH 7.5, 50 mM NaCl, 1 mM DTT, 4% glycerol, room temperature, 30 min; GST-TFs on glutathione beads, 16-mer random dsDNA library, 0.1% formaldehyde crosslink after washing; high values mean tight binding
# [1] = target: T1, FEV (Homo sapiens, UniProt Q99581 1-238); conditions: protein: recombinant; tags: N-terminal GST; dsDNA, one strand shown
# T1 sequence: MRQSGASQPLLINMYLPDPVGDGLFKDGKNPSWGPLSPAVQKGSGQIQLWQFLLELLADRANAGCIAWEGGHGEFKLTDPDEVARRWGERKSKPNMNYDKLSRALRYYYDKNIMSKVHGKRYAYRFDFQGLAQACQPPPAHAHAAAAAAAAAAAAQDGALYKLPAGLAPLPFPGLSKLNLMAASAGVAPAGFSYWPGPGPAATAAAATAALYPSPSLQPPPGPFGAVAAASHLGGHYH
# Summary of the method: (§1)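 Sequencing on an Illumina NextSeq500 followed washing, crosslinking with 0.1% formaldehyde, proximity ligation (BsaI/T4 ligase, 1 h, 37 °C) and PCR amplification of pools that had been incubated for 30 min at room temperature with 200 nmole of a random double-stranded 16-mer DNA library in Tris/NaCl/DTT/glycerol buffer. Each pool held DNA-barcoded human transcription factors, expressed in yeast as GST fusions and captured on glutathione beads, plus a tag-only sample. Binding signal is a hexamer's read frequency for a factor divided by its frequency in the tag-only sample.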
# [2] = target: ETV5 (Homo sapiens, UniProt P41161 1-510); conditions: protein: recombinant; tags: N-terminal GST; dsDNA, one strand shown
# ETV5, sequence (P41161 whole entry): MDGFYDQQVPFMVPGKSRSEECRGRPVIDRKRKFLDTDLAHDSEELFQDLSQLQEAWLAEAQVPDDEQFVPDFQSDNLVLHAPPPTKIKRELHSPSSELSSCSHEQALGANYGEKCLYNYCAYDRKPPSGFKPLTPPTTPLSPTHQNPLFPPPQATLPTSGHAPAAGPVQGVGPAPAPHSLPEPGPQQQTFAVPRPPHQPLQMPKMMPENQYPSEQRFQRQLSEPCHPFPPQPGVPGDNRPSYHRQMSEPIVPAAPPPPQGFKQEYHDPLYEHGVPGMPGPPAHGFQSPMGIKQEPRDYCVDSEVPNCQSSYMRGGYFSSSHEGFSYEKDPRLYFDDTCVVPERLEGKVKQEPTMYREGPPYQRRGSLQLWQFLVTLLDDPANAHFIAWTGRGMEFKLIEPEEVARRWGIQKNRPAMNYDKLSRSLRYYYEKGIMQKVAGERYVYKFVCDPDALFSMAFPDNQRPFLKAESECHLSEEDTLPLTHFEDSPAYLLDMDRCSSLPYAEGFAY
# Summary of the method: as §1
# [3] = target: HSF1 (Homo sapiens, UniProt Q00613 1-529); conditions: protein: recombinant; tags: N-terminal GST; chain copies: 3; dsDNA, one strand shown
# HSF1, sequence (Q00613 whole entry): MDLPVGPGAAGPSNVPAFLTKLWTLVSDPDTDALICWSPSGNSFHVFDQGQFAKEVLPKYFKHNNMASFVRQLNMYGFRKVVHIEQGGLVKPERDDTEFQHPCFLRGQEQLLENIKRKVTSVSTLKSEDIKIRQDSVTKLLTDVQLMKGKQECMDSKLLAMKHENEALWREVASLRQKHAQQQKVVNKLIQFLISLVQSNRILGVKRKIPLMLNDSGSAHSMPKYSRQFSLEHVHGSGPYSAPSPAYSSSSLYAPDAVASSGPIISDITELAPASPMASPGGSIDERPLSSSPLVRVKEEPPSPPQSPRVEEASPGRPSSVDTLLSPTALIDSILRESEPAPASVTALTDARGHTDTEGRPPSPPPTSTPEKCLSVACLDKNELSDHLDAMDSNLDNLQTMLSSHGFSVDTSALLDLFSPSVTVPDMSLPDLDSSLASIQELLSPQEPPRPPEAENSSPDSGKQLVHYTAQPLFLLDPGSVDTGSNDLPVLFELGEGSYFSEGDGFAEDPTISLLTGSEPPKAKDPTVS
# Summary of the method: as §1
# [4] = target: T2, SPIC (Homo sapiens, UniProt Q8N5J4 1-248); conditions: protein: recombinant; tags: N-terminal GST; dsDNA, one strand shown
# T2 sequence: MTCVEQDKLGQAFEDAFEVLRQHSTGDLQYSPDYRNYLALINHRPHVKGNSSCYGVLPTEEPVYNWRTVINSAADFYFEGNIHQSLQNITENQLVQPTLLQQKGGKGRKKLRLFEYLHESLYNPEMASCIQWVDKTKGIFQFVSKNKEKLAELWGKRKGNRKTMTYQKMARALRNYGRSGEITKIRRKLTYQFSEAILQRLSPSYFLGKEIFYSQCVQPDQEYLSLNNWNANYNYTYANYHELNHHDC
# Summary of the method: as §1
# [5] = target: ELF4 (Homo sapiens, UniProt Q99607 1-663); conditions: protein: recombinant; tags: N-terminal GST; dsDNA, one strand shown
# ELF4, sequence (Q99607 whole entry): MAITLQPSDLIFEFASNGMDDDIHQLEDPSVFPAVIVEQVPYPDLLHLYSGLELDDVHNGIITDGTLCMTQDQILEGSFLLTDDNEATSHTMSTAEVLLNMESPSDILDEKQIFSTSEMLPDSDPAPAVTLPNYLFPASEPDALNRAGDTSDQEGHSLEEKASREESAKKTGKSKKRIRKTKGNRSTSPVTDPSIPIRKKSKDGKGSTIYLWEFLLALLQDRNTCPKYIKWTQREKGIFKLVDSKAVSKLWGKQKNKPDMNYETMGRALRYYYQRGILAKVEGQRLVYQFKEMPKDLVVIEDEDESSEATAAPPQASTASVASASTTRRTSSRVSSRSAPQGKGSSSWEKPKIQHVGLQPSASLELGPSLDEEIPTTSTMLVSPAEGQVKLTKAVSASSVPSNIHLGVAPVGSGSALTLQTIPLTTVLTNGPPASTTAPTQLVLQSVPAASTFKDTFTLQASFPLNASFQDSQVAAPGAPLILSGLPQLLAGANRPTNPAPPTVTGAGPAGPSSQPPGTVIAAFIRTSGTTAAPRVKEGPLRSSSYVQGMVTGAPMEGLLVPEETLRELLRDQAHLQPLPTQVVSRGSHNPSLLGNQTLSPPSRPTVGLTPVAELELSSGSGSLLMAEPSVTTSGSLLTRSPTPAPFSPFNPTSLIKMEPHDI
# Summary of the method: as §1
# [6] = target: T3, ELK4 (Homo sapiens, UniProt P28324-2 1-405); conditions: protein: recombinant; tags: N-terminal GST; dsDNA, one strand shown
# T3 sequence: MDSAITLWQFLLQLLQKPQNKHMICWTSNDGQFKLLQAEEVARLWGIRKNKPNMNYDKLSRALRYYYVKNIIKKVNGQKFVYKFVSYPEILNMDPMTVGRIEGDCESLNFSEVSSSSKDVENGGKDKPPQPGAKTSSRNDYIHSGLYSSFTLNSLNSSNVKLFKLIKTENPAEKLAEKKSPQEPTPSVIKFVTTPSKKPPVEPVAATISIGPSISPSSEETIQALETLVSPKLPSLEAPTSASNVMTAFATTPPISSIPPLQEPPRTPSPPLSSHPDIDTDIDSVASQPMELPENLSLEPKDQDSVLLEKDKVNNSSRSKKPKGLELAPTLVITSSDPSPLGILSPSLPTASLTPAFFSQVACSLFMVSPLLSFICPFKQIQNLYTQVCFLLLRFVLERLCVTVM
# Summary of the method: as §1
# [7] = target: T4, ETV2 (Homo sapiens, UniProt O00321 1-342); conditions: protein: recombinant; tags: N-terminal GST; dsDNA, one strand shown
# T4 sequence: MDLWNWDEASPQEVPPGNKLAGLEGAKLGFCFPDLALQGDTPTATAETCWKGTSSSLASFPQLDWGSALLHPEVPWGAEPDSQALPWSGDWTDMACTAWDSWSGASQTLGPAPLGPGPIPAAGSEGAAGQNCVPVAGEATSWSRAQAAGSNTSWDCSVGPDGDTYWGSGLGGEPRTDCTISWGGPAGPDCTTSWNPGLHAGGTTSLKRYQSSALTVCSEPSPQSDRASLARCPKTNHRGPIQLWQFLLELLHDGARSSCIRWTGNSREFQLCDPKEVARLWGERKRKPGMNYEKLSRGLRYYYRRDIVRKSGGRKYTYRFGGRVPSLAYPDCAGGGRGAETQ
# Summary of the method: as §1
# [8] = target: T5, ELF3 (Homo sapiens, UniProt P78545 1-371); conditions: protein: recombinant; tags: N-terminal GST; dsDNA, one strand shown
# T5 sequence: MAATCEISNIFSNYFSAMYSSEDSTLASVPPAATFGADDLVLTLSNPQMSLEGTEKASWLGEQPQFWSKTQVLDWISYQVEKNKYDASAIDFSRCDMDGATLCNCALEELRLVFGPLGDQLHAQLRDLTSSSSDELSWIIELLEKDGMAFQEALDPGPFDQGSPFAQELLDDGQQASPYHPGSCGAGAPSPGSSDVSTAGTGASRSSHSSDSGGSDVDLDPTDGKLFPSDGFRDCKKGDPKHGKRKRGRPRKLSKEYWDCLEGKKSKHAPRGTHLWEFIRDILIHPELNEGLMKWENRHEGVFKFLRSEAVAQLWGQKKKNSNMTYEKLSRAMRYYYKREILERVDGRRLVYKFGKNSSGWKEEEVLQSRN
# Summary of the method: as §1
# [9] = target: CRX (Homo sapiens, UniProt O43186 1-299); conditions: protein: recombinant; tags: N-terminal GST; dsDNA, one strand shown
# CRX, sequence (O43186 whole entry): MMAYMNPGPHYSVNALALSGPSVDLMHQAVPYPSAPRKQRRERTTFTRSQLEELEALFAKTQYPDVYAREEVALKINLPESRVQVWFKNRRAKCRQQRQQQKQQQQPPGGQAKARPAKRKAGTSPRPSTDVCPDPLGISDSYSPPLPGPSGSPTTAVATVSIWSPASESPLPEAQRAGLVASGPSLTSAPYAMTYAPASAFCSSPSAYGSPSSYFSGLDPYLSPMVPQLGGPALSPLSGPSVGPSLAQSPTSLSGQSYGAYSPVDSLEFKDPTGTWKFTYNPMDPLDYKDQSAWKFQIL
# Summary of the method: as §1
# [10] = target: T6, ERF (Homo sapiens, UniProt P50548 1-548); conditions: protein: recombinant; tags: N-terminal GST; dsDNA, one strand shown
# T6 sequence: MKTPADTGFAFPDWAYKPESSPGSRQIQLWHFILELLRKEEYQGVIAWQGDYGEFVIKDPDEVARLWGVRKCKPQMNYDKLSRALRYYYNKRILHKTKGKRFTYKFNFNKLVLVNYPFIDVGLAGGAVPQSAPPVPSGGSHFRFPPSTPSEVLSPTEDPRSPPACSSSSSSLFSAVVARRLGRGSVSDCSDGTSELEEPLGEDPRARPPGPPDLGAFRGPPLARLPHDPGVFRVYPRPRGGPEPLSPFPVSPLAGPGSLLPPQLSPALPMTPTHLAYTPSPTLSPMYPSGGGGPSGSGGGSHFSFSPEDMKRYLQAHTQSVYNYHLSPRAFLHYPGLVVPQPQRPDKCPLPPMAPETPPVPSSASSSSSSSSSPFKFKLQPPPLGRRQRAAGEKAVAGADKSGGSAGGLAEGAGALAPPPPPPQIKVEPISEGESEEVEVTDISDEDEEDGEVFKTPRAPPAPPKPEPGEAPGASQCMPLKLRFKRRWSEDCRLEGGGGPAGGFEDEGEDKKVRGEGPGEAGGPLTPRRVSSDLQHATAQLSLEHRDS
# Summary of the method: as §1
# [11] = target: T7, ETS2 (Homo sapiens, UniProt P15036 1-469); conditions: protein: recombinant; tags: N-terminal GST; dsDNA, one strand shown
# T7 sequence: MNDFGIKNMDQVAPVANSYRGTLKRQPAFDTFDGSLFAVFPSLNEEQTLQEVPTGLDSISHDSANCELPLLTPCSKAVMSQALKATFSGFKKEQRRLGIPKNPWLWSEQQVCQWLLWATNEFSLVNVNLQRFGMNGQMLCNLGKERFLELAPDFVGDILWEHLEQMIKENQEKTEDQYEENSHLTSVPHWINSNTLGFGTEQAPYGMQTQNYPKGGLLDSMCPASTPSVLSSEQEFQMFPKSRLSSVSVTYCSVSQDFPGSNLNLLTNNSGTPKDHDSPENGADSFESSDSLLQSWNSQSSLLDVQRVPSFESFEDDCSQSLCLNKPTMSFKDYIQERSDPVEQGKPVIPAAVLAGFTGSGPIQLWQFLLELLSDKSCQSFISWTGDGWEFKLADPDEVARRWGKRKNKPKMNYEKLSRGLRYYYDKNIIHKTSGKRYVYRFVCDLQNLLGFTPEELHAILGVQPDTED
# Summary of the method: as §1
# [12] = target: T8, SPDEF (Homo sapiens, UniProt O95238 1-335); conditions: protein: recombinant; tags: N-terminal GST; dsDNA, one strand shown
# T8 sequence: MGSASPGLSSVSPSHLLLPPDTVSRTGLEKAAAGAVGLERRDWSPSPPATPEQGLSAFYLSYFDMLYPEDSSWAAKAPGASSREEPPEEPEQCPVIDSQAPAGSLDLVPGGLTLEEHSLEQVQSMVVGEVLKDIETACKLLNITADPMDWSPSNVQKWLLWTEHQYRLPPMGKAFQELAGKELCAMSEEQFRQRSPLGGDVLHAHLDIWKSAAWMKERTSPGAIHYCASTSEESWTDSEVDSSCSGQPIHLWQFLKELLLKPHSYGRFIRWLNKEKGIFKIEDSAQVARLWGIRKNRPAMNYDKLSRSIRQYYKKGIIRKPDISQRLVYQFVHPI
# Summary of the method: as §1
# [13] = target: T9, ETV7 (Homo sapiens, UniProt Q9Y603 1-341); conditions: protein: recombinant; tags: N-terminal GST; dsDNA, one strand shown
# T9 sequence: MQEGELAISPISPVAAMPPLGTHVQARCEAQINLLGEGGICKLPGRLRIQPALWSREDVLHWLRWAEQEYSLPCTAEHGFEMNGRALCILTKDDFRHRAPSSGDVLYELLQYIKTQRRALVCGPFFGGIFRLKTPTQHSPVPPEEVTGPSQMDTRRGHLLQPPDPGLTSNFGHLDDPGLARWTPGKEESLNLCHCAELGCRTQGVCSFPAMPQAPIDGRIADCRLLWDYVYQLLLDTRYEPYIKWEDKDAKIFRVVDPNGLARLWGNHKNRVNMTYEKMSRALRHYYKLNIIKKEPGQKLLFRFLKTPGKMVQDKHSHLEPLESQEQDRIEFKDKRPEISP
# Summary of the method: as §1
# [14] = target: T10, ELF5 (Homo sapiens, UniProt Q9UKW6-2 1-255); conditions: protein: recombinant; tags: N-terminal GST; dsDNA, one strand shown
# T10 sequence: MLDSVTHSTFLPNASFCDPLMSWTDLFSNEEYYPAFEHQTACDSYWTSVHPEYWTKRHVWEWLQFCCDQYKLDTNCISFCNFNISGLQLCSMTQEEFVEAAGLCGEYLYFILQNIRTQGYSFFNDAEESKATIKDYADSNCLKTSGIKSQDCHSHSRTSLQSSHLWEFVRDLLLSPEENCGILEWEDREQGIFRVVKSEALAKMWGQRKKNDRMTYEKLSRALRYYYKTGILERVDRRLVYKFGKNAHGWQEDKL
# Summary of the method: as §1
# [15] = target: T11, ETV3 (Homo sapiens, UniProt P41162-2 1-143); conditions: protein: recombinant; tags: N-terminal GST; dsDNA, one strand shown
# T11 sequence: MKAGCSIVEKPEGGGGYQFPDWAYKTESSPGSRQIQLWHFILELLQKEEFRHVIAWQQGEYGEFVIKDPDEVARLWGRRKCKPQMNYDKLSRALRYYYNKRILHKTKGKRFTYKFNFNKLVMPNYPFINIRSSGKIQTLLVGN
# Summary of the method: as §1
# [16] = target: ETV6 (Homo sapiens, UniProt P41212 1-452); conditions: protein: recombinant; tags: N-terminal GST; dsDNA, one strand shown
# ETV6, sequence (P41212 whole entry): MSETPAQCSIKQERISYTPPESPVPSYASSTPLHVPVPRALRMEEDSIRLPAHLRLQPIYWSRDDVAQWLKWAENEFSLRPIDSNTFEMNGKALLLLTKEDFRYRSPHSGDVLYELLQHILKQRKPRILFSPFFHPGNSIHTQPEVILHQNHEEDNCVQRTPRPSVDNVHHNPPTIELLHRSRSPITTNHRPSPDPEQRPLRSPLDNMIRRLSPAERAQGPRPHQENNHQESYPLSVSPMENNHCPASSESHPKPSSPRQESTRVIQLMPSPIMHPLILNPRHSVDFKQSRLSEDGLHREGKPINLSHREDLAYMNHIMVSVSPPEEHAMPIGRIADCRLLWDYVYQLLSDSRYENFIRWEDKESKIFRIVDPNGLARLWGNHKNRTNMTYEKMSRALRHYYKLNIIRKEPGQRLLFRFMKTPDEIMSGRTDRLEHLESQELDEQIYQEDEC
# Summary of the method: as §1
sequence,measurement,setting,value
AGTTAA,binding signal,[1],"1.05 fold enrichment (6-mer frequency, TF over GST control)"
same,binding signal,[2],"1.1 fold enrichment (6-mer frequency, TF over GST control)"
same,binding signal,[3],"1.15 fold enrichment (6-mer frequency, TF over GST control)"
same,binding signal,[4],"1.05 fold enrichment (6-mer frequency, TF over GST control)"
same,binding signal,[5],"1.15 fold enrichment (6-mer frequency, TF over GST control)"
same,binding signal,[6],"1.15 fold enrichment (6-mer frequency, TF over GST control)"
same,binding signal,[7],"1.2 fold enrichment (6-mer frequency, TF over GST control)"
same,binding signal,[8],"1.09 fold enrichment (6-mer frequency, TF over GST control)"
same,binding signal,[9],"1.51 fold enrichment (6-mer frequency, TF over GST control)"
same,binding signal,[10],"1.1 fold enrichment (6-mer frequency, TF over GST control)"
same,binding signal,[11],"1.06 fold enrichment (6-mer frequency, TF over GST control)"
same,binding signal,[12],"1.01 fold enrichment (6-mer frequency, TF over GST control)"
same,binding signal,[13],"1.01 fold enrichment (6-mer frequency, TF over GST control)"
same,binding signal,[14],"1.03 fold enrichment (6-mer frequency, TF over GST control)"
same,binding signal,[15],"1.13 fold enrichment (6-mer frequency, TF over GST control)"
same,binding signal,[16],"1.11 fold enrichment (6-mer frequency, TF over GST control)"
